Of roughly 8,800 targets only a part is listed; those with a hit were picked by preference. About 0.5% of all pairs of compound and target were hits. Values without a mark were called inactive.
Experiments:
Test in all cases: log2 fold change, soluble protein after heating vs DMSO (PISA); higher = thermal stabilisation; K562 lysate, 10 uM; active = over 0.2 and 3.5 SD of the protein, either way, in both replicates (recomputed)
alvocidib = compound: CN1CC[C@H](c2c(O)cc(O)c3c(=O)cc(-c4ccccc4Cl)oc23)[C@H](O)C1 [alvocidib]
How it was run: (§1)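 Following dounce homogenisation of K562 pellets in PBS pH 7.4 with 1 mM MgCl2, crude extract at 1 mg/mL protein was incubated for 30 min with 10 μM compound. Aliquots were then heated for 3 min over 48°C-58°C and pooled, NP-40 was added to 0.5% at 4°C, and soluble protein was recovered as the supernatant at 21,000xg for 90 min. Channel-sum-equalised TMTpro 16plex LC-MS/MS quantified this protein. Each value, from duplicates, is a log-two fold change in thermal stability relative to solvent controls.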

Tubastatin A = compound: CN1CCc2c(c3ccccc3n2Cc2ccc(C(=O)NO)cc2)C1 [Tubastatin A]
How it was run: as §1

[1] = compound: CNC(=O)C1=CC=CC=C1NC2=NC(=NC=C2Cl)NC3=C(C=C(C=C3)N4CCOCC4)OC
How it was run: as §1

defactinib = compound: CNC(=O)c1ccc(Nc2ncc(C(F)(F)F)c(NCc3nccnc3N(C)S(C)(=O)=O)n2)cc1 [defactinib]
How it was run: as §1

[2] = compound: CNc1nc(-c2ccc3c(N)n[nH]c3c2)cc(N2C[C@@H](C(=O)NC3CCCCC3)CC[C@H]2C)n1
How it was run: as §1

alisertib = compound: COc1cc(Nc2ncc3c(n2)-c2ccc(Cl)cc2C(c2c(F)cccc2OC)=NC3)ccc1C(=O)O [alisertib]
How it was run: as §1

gefitinib = compound: COc1cc2ncnc(Nc3ccc(F)c(Cl)c3)c2cc1OCCCN1CCOCC1 [gefitinib]
How it was run: as §1

encorafenib = compound: COC(=O)N[C@@H](C)CNc1nccc(-c2cn(C(C)C)nc2-c2cc(Cl)cc(NS(C)(=O)=O)c2F)n1 [encorafenib]
How it was run: as §1

[3] = compound: COC(=O)[C@H](CCSC)NC(=O)C1=C(C=C(C=C1)NC[C@H](CS)N)C2=CC=CC=C2
How it was run: as §1

[4] = compound: COc1cc2nc(-c3cc(F)ccc3O)nc(N[C@@H]3CNC[C@H]3C(C)(C)O)c2cc1OC
How it was run: as §1

Sequence of UniProt Q14157 (Q14157 whole entry, looked up): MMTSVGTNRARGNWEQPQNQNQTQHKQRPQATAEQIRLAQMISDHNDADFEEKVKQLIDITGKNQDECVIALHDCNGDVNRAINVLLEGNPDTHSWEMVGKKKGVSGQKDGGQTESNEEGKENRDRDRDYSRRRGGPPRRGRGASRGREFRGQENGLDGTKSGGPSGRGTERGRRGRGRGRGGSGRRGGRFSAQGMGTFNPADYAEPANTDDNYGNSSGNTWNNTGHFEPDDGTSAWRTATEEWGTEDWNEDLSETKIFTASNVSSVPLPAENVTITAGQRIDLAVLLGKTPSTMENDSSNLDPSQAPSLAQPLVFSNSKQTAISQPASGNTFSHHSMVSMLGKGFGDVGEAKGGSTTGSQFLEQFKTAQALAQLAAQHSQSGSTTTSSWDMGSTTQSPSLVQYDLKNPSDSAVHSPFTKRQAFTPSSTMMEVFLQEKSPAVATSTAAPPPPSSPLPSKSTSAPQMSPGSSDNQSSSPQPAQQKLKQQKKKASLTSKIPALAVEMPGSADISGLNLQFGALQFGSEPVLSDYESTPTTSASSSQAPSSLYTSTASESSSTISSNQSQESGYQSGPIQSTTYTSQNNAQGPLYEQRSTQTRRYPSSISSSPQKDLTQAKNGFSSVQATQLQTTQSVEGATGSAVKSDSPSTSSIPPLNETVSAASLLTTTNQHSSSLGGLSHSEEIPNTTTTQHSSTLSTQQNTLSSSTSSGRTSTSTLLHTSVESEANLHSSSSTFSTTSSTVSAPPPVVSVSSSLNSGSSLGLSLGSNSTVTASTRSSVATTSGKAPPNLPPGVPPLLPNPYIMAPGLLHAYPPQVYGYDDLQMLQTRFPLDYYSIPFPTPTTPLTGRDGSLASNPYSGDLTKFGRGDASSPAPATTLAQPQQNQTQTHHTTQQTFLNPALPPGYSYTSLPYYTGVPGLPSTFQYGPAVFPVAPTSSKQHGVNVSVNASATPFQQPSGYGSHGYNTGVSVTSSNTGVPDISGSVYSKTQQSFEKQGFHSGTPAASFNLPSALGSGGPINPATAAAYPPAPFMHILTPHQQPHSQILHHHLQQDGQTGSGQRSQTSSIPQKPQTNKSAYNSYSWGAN
Sequence of UniProt P36897 (P36897 whole entry, looked up): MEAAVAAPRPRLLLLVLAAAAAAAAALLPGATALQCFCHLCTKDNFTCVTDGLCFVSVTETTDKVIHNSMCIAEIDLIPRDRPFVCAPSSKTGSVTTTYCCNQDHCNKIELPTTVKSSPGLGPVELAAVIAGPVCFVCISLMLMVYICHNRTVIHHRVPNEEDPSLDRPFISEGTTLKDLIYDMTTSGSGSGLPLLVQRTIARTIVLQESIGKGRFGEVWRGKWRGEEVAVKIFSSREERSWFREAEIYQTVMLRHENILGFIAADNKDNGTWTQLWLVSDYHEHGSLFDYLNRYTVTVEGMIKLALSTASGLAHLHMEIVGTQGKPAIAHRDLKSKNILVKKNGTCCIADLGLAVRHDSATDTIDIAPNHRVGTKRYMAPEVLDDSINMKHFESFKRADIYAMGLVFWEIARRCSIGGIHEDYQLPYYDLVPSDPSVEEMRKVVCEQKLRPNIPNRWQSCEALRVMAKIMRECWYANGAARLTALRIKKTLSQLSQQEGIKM
Sequence of UniProt P62328 (P62328 whole entry, looked up): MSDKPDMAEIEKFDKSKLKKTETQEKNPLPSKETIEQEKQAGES
Sequence of UniProt P43897 (P43897 whole entry, looked up): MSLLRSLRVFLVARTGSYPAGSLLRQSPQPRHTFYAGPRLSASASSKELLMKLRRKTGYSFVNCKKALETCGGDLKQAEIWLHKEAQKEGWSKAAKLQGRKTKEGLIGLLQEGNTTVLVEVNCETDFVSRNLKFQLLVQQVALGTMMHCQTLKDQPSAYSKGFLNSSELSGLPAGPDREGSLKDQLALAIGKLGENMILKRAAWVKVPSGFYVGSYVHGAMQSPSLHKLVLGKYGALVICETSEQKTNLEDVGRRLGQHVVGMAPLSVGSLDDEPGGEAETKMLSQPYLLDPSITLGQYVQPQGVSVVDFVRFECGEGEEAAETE
Sequence of UniProt Q6Q0C0 (Q6Q0C0 whole entry, looked up): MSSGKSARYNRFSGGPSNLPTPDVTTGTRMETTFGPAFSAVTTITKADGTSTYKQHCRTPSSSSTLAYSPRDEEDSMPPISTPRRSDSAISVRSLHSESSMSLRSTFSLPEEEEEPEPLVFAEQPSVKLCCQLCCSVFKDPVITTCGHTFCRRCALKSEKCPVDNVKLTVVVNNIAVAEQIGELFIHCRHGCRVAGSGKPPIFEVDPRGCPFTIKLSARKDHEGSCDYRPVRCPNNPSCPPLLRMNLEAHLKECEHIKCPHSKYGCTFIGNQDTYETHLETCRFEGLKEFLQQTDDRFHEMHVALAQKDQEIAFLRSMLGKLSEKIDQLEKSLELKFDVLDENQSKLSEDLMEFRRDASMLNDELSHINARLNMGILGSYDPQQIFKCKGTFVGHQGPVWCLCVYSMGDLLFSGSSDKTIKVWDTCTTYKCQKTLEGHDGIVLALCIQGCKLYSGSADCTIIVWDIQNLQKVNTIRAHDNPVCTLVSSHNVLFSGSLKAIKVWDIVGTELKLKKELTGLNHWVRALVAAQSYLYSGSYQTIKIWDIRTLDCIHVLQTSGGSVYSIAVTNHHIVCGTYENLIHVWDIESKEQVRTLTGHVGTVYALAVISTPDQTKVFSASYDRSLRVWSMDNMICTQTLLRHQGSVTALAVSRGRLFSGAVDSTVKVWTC
Sequence of UniProt Q24JP5 (Q24JP5 whole entry, looked up): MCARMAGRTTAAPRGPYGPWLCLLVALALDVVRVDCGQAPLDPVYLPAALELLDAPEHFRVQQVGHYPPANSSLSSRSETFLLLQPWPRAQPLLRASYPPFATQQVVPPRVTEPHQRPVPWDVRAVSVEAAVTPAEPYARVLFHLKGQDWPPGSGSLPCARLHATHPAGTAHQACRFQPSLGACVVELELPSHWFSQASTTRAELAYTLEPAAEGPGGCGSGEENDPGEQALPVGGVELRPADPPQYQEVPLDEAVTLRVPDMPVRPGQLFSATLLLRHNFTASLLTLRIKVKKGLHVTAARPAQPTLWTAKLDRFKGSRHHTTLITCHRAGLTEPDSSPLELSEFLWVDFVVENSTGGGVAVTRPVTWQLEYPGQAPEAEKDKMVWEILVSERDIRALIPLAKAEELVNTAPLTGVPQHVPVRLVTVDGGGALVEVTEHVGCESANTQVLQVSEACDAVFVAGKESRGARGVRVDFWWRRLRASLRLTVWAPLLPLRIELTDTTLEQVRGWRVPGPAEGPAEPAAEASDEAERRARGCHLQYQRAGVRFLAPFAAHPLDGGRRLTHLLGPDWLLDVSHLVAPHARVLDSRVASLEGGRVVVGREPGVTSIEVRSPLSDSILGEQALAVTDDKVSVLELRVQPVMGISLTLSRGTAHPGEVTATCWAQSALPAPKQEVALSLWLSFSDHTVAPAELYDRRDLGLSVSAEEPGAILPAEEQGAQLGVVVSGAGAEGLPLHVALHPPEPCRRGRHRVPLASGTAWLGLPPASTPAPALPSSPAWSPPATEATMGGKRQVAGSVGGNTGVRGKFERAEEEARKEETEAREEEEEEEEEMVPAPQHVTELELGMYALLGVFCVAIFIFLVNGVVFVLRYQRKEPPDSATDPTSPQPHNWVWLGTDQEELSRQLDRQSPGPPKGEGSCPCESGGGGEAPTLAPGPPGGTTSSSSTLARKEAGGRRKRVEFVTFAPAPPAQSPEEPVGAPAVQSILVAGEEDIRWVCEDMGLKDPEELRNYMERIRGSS
Sequence of UniProt Q04726 (Q04726 whole entry, looked up): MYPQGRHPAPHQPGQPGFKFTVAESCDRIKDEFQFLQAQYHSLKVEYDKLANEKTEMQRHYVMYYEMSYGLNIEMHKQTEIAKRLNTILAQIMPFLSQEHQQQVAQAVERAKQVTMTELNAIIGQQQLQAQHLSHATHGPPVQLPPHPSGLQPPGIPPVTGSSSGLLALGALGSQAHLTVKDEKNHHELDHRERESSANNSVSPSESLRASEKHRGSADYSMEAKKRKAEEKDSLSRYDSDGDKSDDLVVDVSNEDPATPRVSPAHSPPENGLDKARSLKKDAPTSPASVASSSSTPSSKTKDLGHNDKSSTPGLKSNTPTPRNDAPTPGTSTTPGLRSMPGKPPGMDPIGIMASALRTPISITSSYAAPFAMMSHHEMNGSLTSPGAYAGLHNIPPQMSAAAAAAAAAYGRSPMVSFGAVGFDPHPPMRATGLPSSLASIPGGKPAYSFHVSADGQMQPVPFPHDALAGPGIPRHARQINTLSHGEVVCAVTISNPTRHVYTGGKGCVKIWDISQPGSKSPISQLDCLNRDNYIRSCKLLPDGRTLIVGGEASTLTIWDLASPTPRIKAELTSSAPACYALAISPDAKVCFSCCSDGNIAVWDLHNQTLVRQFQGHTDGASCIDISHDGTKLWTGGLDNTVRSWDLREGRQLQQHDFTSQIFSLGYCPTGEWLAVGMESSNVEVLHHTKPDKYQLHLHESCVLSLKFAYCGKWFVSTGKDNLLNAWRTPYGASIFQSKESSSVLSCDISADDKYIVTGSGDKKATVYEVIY
Sequence of UniProt O43493 (O43493 whole entry, looked up): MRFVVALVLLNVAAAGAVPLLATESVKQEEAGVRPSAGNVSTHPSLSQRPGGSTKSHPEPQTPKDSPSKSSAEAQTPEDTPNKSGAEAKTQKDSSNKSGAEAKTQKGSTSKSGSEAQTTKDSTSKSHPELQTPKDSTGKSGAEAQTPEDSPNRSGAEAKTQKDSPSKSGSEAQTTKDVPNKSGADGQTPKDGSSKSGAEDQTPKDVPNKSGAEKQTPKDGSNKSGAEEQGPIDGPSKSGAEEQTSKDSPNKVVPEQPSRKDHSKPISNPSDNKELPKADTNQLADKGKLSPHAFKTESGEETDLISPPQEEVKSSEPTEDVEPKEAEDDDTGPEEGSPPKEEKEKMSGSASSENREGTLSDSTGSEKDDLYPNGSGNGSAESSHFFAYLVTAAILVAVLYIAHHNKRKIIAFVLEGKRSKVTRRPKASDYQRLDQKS
Sequence of UniProt Q9P0S9 (Q9P0S9 whole entry, looked up): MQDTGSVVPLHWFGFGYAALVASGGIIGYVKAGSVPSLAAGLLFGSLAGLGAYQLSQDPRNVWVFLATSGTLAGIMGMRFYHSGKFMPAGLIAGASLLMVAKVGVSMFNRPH

Target	log2 fold change (alvocidib)	log2 fold change (Tubastatin A)	log2 fold change [1]	log2 fold change (defactinib)	log2 fold change [2]	log2 fold change (alisertib)	log2 fold change (gefitinib)	log2 fold change (encorafenib)	log2 fold change [3]	log2 fold change [4]
TJP1 (UniProt G3V1L9)	-0.09	-0.042	0.124	0.241	0.119	-0.079	-0.215			
TGOLN2 isoform 7 (UniProt O43493)	-0.053	0.003	-0.052	0.005	0.045	-0.059	-0.048	0.014	-0.031	0.02
TUBB6 (UniProt K7ES63)	-0.11	-0.021	0.111	-0.018		0.055	0.165	0.024	0.125	-0.051
TSFM (UniProt P43897)	0.036	-0.088	0.017	0.015	0.01	-0.021	0.018	-0.017	0.13	0.017
TPM3 isoform 3 (UniProt P06753)	-0.202	-0.049	0.028	0.074	-0.137			-0.014	-0.039	-0.001
THEMIS2 (UniProt Q5TEJ8)	-0.036	-0.069	0.024	0.028	0	0.052	0.025	-0.027	0.023	-0.159
TMEM164 (UniProt Q5U3C3)	-0.393	0.05	-0.039	0.007	0.333	-0.075	-0.063	-0.107	0.185	0.021
TUBB4A (UniProt M0QYM7)	-0.158	-0.007	-0.109	-0.115		-0.025	-0.076	0.009	0.053	0.042
TUBB3 (UniProt Q13509)	-0.001	-0.081	0.006	0.023	-0.034	0.007	-0.016	-0.004	0.072	0.007
TTLL12 (UniProt V9GY16)	0.003	0.177	0.077	-0.095				-0.174	0.146	
UBR4 isoform 4 (UniProt Q5T4S7)		-0.337	-0.16	-0.032	0.144			-0.028	0.062	0.064
TCF3 isoform 2 (UniProt P15923)		0.055	0.214							
TMEM132A isoform 2 (UniProt Q24JP5)	-0.381	0.136	-0.097					-0.064	-0.042	1.16 (active)
TBK1 (UniProt Q9UHD2)		-0.16	0.528 (active)	0.328	-0.035	0.039	-0.032	0.014	-0.293	-0.007
TCF20 (UniProt Q9UGU0)	-0.017		0.01		0.615 (active)					0.167
U2AF1L5 (UniProt P0DN76)	-0.58	-0.193	-0.044		-0.023	-0.045	-0.061	-0.101	0.096	-0.013
TRIM3 (UniProt O75382)			0.06	-0.095				0.034	0.041	0.069
UBAP2 (UniProt Q5JV08)						-0.165	-0.139			
TEDC1 (UniProt Q86SX3)		-0.254	0.038		0.051	-0.019	0.047	0.094	0.047	-0.008
UCP2 (UniProt P55851)		0.182		0.096		0.033	0.045			
TASP1 (UniProt Q9H6P5)		0.087	-0.119		0.112	-0.151	-0.046	-0.035	0.103	-0.048
TLE3 isoform 5 (UniProt Q04726)	-0.153	-0.06	0.004		0.011	0	0.009	-0.02	0.002	0.008

Target	log2 fold change (alvocidib)	log2 fold change (Tubastatin A)	log2 fold change [1]	log2 fold change (defactinib)	log2 fold change [2]	log2 fold change (alisertib)	log2 fold change (gefitinib)	log2 fold change (encorafenib)	log2 fold change [3]	log2 fold change [4]
TXNRD2 isoform 3 (UniProt Q9NNW7)		0.072	0.194							
TENM4 (UniProt Q6N022)	0.03									0.024
TEC (UniProt P42680)				0.07		-0.086	-0.027	-0.044	-0.036	-0.028
TRPM4 (UniProt Q8TD43)	-0.401	0.053	-0.163		0.14					
THAP9 (UniProt Q9H5L6)	-0.249	0.053		-0.067	0.476			-0.009	0.085	0.179
TUBGCP5 (UniProt Q96RT8)	-0.069	-0.128		-0.159	-0.055	-0.023	-0.007	0.179	0.145	0.025
TNIK isoform 5 (UniProt Q9UKE5)	0.012	-0.015			-0.04					0.214
TMEM14C (UniProt Q9P0S9)		-0.463 (active)	0.033	0.205	0.011	-0.011	0.003	0.004	0.022	-0.168
TRAF7 (UniProt Q6Q0C0)	0.058	-0.008		0.141	0.025	-0.05	-0.099	0.015	-0.11	
TMPO isoform 2 (UniProt P42167)				0.058	0.186			-0.113	-0.14	
TFPI isoform 2 (UniProt P10646)				-0.109						
TUBB4A (UniProt P04350)	-0.006	-0.113	-0.029		0.051	0.021	0.101	-0.027	0.112	-0.002
TMC1 (UniProt Q8TDI8)		-0.088	-0.028	-0.002		0.216	0.215	0.03	0.054	0.021
TCF4 (UniProt P15884)	0.005	-0.282			-0.009	0.078	0.06	0.17	-0.099	0.212
TMSB4X (UniProt P62328)	0.401	0.102	-0.045			-0.143	-0.001	0.043	-0.055	0.063
TGFBR1 isoform 2 (UniProt P36897)			0.156		-0.004			-0.017	0.077	
TTC37 (UniProt Q6PGP7)		0.072	-0.13	-0.061	0.185	0.032	0.081			0.043
TCF3 (UniProt X6REB3)	-0.168			-0.149						
TM2D3 (UniProt Q9BRN9)	-0.291	-0.125	0.008					-0.116	-0.116	
TFPT (UniProt P0C1Z6)			-0.041		0.381 (active)					0.027
TMEM154 (UniProt Q6P9G4)		0.063			-0.099			-0.015	0.023	
UBAP2L isoform 1 (UniProt Q14157)		-0.006				0.032	-0.088			

Source: the supplement of paper PMC10849652
